Reference: the supplement of paper PMC7765376
Structures can show the parent of a compound that is named as a salt. Over roughly 1,500 compounds, “Excess HSA synergy score (sum over dose matrix of excess over highest single agent)” has its median near 43; the lowest 2% begin near -900. The entries come from a sample that favours the lowest values as a whole.

Test system: PEO-1
Experiment: Excess HSA synergy score (sum over dose matrix of excess over highest single agent) (score (summed % response)); higher = less synergy / more antagonism (negative = synergy)
Conditions: 72 h, read-out: viability/apoptosis luminescence (CellTiter-Glo or Caspase3-Glo / not stated per table)
[1] = matrix design: 6x6, 5-fold dilutions (primary screen)

| SMILES | Excess HSA synergy score [1] | Excess HSA synergy score (matrix design: 10x10, 9-step dilutions (confirmatory)) |
| --- | --- | --- |
| CS(=O)(=O)Oc1ccc2c(NC(N)=O)c(C(=O)c3ccc(Cl)cc3Cl)oc2c1 [Lirimilast] + CC[C@H](NC(=O)[C@H](C)NC)C(=O)N1C[C@@H](O)C[C@H]1Cc1c(-c2[nH]c3cc(F)ccc3c2C[C@@H]2C[C@H](O)CN2C(=O)[C@H](CC)NC(=O)[C@H](C)NC)[nH]c2cc(F)ccc12 [Birinapant] | -20.9 | – |
| CCC1=C[C@@H]2CN(C1)Cc1c([nH]c3ccccc13)[C@@](C(=O)OC)(c1cc3c(cc1OC)N(C)[C@H]1[C@@](O)(C(=O)OC)[C@H](OC(C)=O)[C@]4(CC)C=CCN5CC[C@]31[C@@H]54)C2 [Vinorelbine] + CC[C@H](NC(=O)[C@H](C)NC)C(=O)N1C[C@@H](O)C[C@H]1Cc1c(-c2[nH]c3cc(F)ccc3c2C[C@@H]2C[C@H](O)CN2C(=O)[C@H](CC)NC(=O)[C@H](C)NC)[nH]c2cc(F)ccc12 [Birinapant] | 91.9 | – |
| CN1C(=O)C(Cc2c[nH]c3ccccc23)NC1=S (stereo unspecified) [Necrostatin-1] + CC[C@H](NC(=O)[C@H](C)NC)C(=O)N1C[C@@H](O)C[C@H]1Cc1c(-c2[nH]c3cc(F)ccc3c2C[C@@H]2C[C@H](O)CN2C(=O)[C@H](CC)NC(=O)[C@H](C)NC)[nH]c2cc(F)ccc12 [Birinapant] | 340 | – |
| CCC(C)SSc1ncc[nH]1 (stereo unspecified) + CC[C@H](NC(=O)[C@H](C)NC)C(=O)N1C[C@@H](O)C[C@H]1Cc1c(-c2[nH]c3cc(F)ccc3c2C[C@@H]2C[C@H](O)CN2C(=O)[C@H](CC)NC(=O)[C@H](C)NC)[nH]c2cc(F)ccc12 [Birinapant] | 79.6 | – |
| COc1cccc2c1C(=O)c1c(O)c3c(c(O)c1C2=O)C[C@@](O)(C(=O)CO)C[C@@H]3O[C@H]1C[C@H](N)[C@H](O[C@@H]2CCCCO2)[C@H](C)O1 [Pirarubicin] + CC[C@H](NC(=O)[C@H](C)NC)C(=O)N1C[C@@H](O)C[C@H]1Cc1c(-c2[nH]c3cc(F)ccc3c2C[C@@H]2C[C@H](O)CN2C(=O)[C@H](CC)NC(=O)[C@H](C)NC)[nH]c2cc(F)ccc12 [Birinapant] | -150 | – |
| CC(=O)[C@]1(O)Cc2c(O)c3c(c(O)c2[C@@H](O[C@H]2C[C@H](N)[C@H](O)[C@H](C)O2)C1)C(=O)c1ccccc1C3=O [Idarubicin hydrochloride] + CC[C@H](NC(=O)[C@H](C)NC)C(=O)N1C[C@@H](O)C[C@H]1Cc1c(-c2[nH]c3cc(F)ccc3c2C[C@@H]2C[C@H](O)CN2C(=O)[C@H](CC)NC(=O)[C@H](C)NC)[nH]c2cc(F)ccc12 [Birinapant] | -126 | -1080 |
| COc1cc2c(Nc3ccc(Cl)c(Cl)c3F)ncnc2cc1OC[C@@H]1C[C@@H]2CN(C)C[C@@H]2C1 + CC[C@H](NC(=O)[C@H](C)NC)C(=O)N1C[C@@H](O)C[C@H]1Cc1c(-c2[nH]c3cc(F)ccc3c2C[C@@H]2C[C@H](O)CN2C(=O)[C@H](CC)NC(=O)[C@H](C)NC)[nH]c2cc(F)ccc12 [Birinapant] | -5.11 | – |
| CN1CCC(COc2cnc(-c3cccc(Cn4nc(-c5cccc(C#N)c5)ccc4=O)c3)nc2)CC1 + CC[C@H](NC(=O)[C@H](C)NC)C(=O)N1C[C@@H](O)C[C@H]1Cc1c(-c2[nH]c3cc(F)ccc3c2C[C@@H]2C[C@H](O)CN2C(=O)[C@H](CC)NC(=O)[C@H](C)NC)[nH]c2cc(F)ccc12 [Birinapant] | 19.6 | – |
| COc1cc(C(C)=O)ccc1OCCCN1CCC(c2noc3cc(F)ccc23)CC1 [Iloperidone] + CC[C@H](NC(=O)[C@H](C)NC)C(=O)N1C[C@@H](O)C[C@H]1Cc1c(-c2[nH]c3cc(F)ccc3c2C[C@@H]2C[C@H](O)CN2C(=O)[C@H](CC)NC(=O)[C@H](C)NC)[nH]c2cc(F)ccc12 [Birinapant] | 75 | – |
| NC(=O)c1cccc(-c2cccc(OC(=O)NC3CCCCC3)c2)c1 + CC[C@H](NC(=O)[C@H](C)NC)C(=O)N1C[C@@H](O)C[C@H]1Cc1c(-c2[nH]c3cc(F)ccc3c2C[C@@H]2C[C@H](O)CN2C(=O)[C@H](CC)NC(=O)[C@H](C)NC)[nH]c2cc(F)ccc12 [Birinapant] | 46.3 | – |
| Cn1cc(-c2ccc3nnc(Sc4ccc5ncccc5c4)n3n2)cn1 + CC[C@H](NC(=O)[C@H](C)NC)C(=O)N1C[C@@H](O)C[C@H]1Cc1c(-c2[nH]c3cc(F)ccc3c2C[C@@H]2C[C@H](O)CN2C(=O)[C@H](CC)NC(=O)[C@H](C)NC)[nH]c2cc(F)ccc12 [Birinapant] | 117 | – |
| Nc1cc(C(F)(F)F)c(-c2cc(N3CCOCC3)nc(N3CCOCC3)n2)cn1 + CC[C@H](NC(=O)[C@H](C)NC)C(=O)N1C[C@@H](O)C[C@H]1Cc1c(-c2[nH]c3cc(F)ccc3c2C[C@@H]2C[C@H](O)CN2C(=O)[C@H](CC)NC(=O)[C@H](C)NC)[nH]c2cc(F)ccc12 [Birinapant] | 242 | – |
| c1ccc(CNc2nc(NCc3ccccc3)c3ccccc3n2)cc1 + CC[C@H](NC(=O)[C@H](C)NC)C(=O)N1C[C@@H](O)C[C@H]1Cc1c(-c2[nH]c3cc(F)ccc3c2C[C@@H]2C[C@H](O)CN2C(=O)[C@H](CC)NC(=O)[C@H](C)NC)[nH]c2cc(F)ccc12 [Birinapant] | -180 | – |
| CNc1nccc(-c2cccnc2Oc2cc(C(=O)Nc3cccc(C(F)(F)F)c3)ccc2C)n1 + CC[C@H](NC(=O)[C@H](C)NC)C(=O)N1C[C@@H](O)C[C@H]1Cc1c(-c2[nH]c3cc(F)ccc3c2C[C@@H]2C[C@H](O)CN2C(=O)[C@H](CC)NC(=O)[C@H](C)NC)[nH]c2cc(F)ccc12 [Birinapant] | 73.8 | – |
| COc1cccc2c1C(=O)c1c(O)c3c(c(O)c1C2=O)C[C@@](O)(C(C)=O)C[C@@H]3O[C@H]1C[C@H](N)[C@H](O)[C@H](C)O1 [Daunorubicin] + CC[C@H](NC(=O)[C@H](C)NC)C(=O)N1C[C@@H](O)C[C@H]1Cc1c(-c2[nH]c3cc(F)ccc3c2C[C@@H]2C[C@H](O)CN2C(=O)[C@H](CC)NC(=O)[C@H](C)NC)[nH]c2cc(F)ccc12 [Birinapant] | -171 | – |
